# HTR2A ag: activates the mouse 5-HT2A serotonin receptor; AID 624169; CHO-K1 mHTR2A beta-arrestin complementation, luminescence; percent of 30 µM serotonin response; 360,000 compounds, 0.66% hits; activation, % at 7.6 µM;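 active = activation above a run cutoff, the mean activation of all tested compounds plus 3 SD, cut at about 14% in these data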;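 also: 0% = plate median of compound wells and 100% = 30 µM serotonin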
# MOR-DOR inv ag: mu-delta opioid heterodimer inverse agonism | inhibition, % at 9.3 µM | cell-based MOR-DOR heterodimer luminescence | P35372+P41143 | 340,000 compounds, 0.21% hits; in the data active = inhibition above about 22%, passing the limit was not always enough;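 also: 0% = cells with DMSO and 100% = wells without cells with DMSO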
# HTR5A ag: HTR5A agonism, opioid heterodimer counter-screen | P47898 | HTR5A agonist assay, luminescence, cell-based | activation, % at 9.3 µM | 340,000 compounds, 0.61% hits | AID 504692; in the data active = activation mostly above about 9.5%, no sharp cut-off; inactive = mostly below about 7.6%;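 also: 0% = cells with vehicle only and 100% = reference agonist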
# Target sequence (P47898 whole entry, looked up): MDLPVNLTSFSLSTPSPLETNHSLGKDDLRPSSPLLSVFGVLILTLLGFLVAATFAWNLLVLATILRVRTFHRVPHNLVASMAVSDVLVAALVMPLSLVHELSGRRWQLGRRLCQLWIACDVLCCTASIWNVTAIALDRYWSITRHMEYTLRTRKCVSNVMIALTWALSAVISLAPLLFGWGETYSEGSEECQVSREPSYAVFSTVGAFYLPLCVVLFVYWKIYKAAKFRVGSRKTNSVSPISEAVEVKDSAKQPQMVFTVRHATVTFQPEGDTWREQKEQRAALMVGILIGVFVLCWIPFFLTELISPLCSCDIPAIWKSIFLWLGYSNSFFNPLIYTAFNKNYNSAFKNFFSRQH
# OPRM1-OPRD1 ag: agonists of human mu-delta opioid receptor heterodimerization; P35372+P41143; 340,000 compounds, 0.3% hits; activation, % at 9.3 µM; cells, OPRM1-OPRD1 heterodimerization, luminescence; in the data active = activation above about 18%;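 also: 0% = vehicle-treated cells and 100% = reference agonist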
# HTR5A inv ctr: counter-screen for OPRM1-OPRD1 inverse agonists: human HTR5A inverse agonism. P47898. HTR5A cell line, luminescence. inhibition, % at 9.3 µM. 340,000 compounds, 0.083% hits. AID 504634; in the data active = inhibition mostly above about 23%, no sharp cut-off; inactive = mostly below about 18%;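 also: 0% = cells with DMSO and 100% = no-cell wells with DMSO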
# OPRM1-D1 inv cf: confirmation of human OPRM1-OPRD1 heterodimerization inverse agonists; shares compounds with MOR-DOR inv ag; cells expressing OPRM1/OPRD1 heterodimer, luminescence; inhibition, % at 9.3 µM; 580 compounds, 20% hits; AID 504900; in the data active = inhibition above about 32%;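 also: 0% = cells with DMSO and 100% = wells lacking cells with DMSO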
# HTR5A inv count: HTR5A inverse agonism, opioid heterodimer counter-screen | shares compounds with MOR-DOR inv ag | HTR5A-expressing cells, luminescence | inhibition, % at 9.3 µM | 580 tested, under 10 active; call rule not given here;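 also: 0% = cells with DMSO and 100% = no-cell wells with DMSO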
# Numbers without * were called inactive; i = inactive; / = no result given. Only some compounds are listed: those with a hit (about 1.6% of all), similar ones and a draw of the others.
SMILES,HTR2A ag,MOR-DOR inv ag,HTR5A ag,OPRM1-OPRD1 ag,HTR5A inv ctr,OPRM1-D1 inv cf,HTR5A inv count
Cn1c(N)c(C(=O)N2CCN(c3ccccc3)CC2)c(=O)n(C)c1=O,0,/,/,/,/,/,/
Cc1ccc2c(c1)C(=O)C(=O)N2Cc1ccc(F)cc1,-4,39*,-2,-7,5,-28,-10
O=C(NCc1cccc(F)c1)Nc1nnc([C@H]2C[C@H](O)[C@@H](CO)O2)s1,4,/,/,/,/,/,/
Cc1ccc2c(c1)C(=O)C(=O)N2Cc1ccccc1,-1,38*,8,-6,-11,12,-4
O=C(CCCC(=O)c1ccc(O)cc1)c1ccc(O)cc1,1,7,3,-1,4,/,/
Oc1c(C=Nc2ccccc2Cl)[nH]c2ccccc12,-2,48*,-2,-9,5,2,7
COc1ccc(C(C(=O)NCc2ccccc2)N(Cc2cccnc2)C(=O)c2snc(C(N)=O)c2N)cc1OC (stereo not drawn),1,3,2,-1,-13,/,/
CCOC(=O)C1Oc2ccccc2C(C(=O)OC)=C1C(=O)OC (stereo not drawn),1,40*,2,-8,-8,i,-4
CN(C)S(=O)(=O)c1ccc(/C(O)=C2/C(=O)C(=O)N(Cc3cccnc3)C2c2cccs2)cc1 (stereo not drawn),-4,40*,-4,-8,10,-162,-18
N#CC(C#N)=C1C=CC=CN1/C(=C\c1ccco1)C(=O)c1ccc(Cl)cc1,-2,34*,-6,-6,25,-360,-11
CCOC(=O)C1CCN(C2CCN(Cc3nc(-c4ccccc4)no3)CC2)CC1,-6,11,3,-2,0,/,/
CCN(CC)C(=O)CN1C(=O)C(=O)c2ccccc21,5,38*,-1,-8,3,14,8
COc1ccc(NC(=O)/C(Cl)=C(/Cl)S(=O)Cc2ccc(Cl)cc2)cn1 (stereo not drawn),-10,41*,-4,-8,11,-13,14
CCCCN1C(=O)C(CC(=O)NCCN2CCOCC2)CC(C(=O)N2CCCCCC2)=C1C (stereo not drawn),0,/,/,/,/,/,/
Cc1ccc(Cl)c2c1NC(=O)C2=O,-6,86*,-4,-19,23,74*,9
CCc1nc2ccc(C(=O)N3CCN(C(=O)c4ccco4)CC3)cn2c1N(C)C(=O)c1cccc(OC)c1,6,/,/,/,/,/,/
O=C1C(=O)N(CNc2ccccn2)c2ccccc21,6,84*,-6,-13,17,68*,11
O=C(NCc1cccnc1)c1csc([C@H]2C[C@H](O)[C@@H](CO)O2)n1,-2,/,/,/,/,/,/
CC(=O)OCC1(C)CN(c2ccccc2)N(C(=O)c2ccc(C(C)(C)C)cc2)C1=O (stereo not drawn),-2,23*,-6,-3,3,-6,-232
CCc1c(C2(O)CCCCC2)[nH]c2cc(C(F)(F)F)ccc12,7,-82,-8,15,20,/,/
S=C(NCc1cccnc1)Nc1ccc(Cl)cc1,-5,21,4,-4,-12,/,/
COc1ccc(N(/N=C2\Sc3ccccc3C2=O)C(C)=O)cc1,1,70*,-9,-11,23,-26,5
O=C(/C=C/c1ccccc1)NNc1ccc(Cl)cc1,-3,31*,-5,-6,14,11,-7
O=C(NCc1ccccn1)c1ccccc1OCc1ccc(F)cc1,-4,17,0,-3,-1,/,/
Cc1ccc2c(c1)C(=O)C(=O)N2CC(=O)Nc1ccc(N2CCOCC2)cc1,-3,32*,-3,-6,8,37*,2
SMILES,HTR2A ag,MOR-DOR inv ag,HTR5A ag,OPRM1-OPRD1 ag,HTR5A inv ctr,OPRM1-D1 inv cf,HTR5A inv count
O=C1c2ccccc2[C@@H]2Cc3csc[n+]3[C@H]12,2,/,/,/,/,/,/
Cc1c(Cl)cccc1NC(=S)NNc1ncc(C(F)(F)F)cc1Cl,-12,43*,-8,-8,41,25,28
Cc1ccc2cc(C=O)c(N3CCOCC3)nc2c1C,1,36*,-3,-8,10,-74,-2
COc1ccc(-c2[nH][nH]c(=O)c2NC(=O)c2ccc(C)cc2)cc1,-4,/,/,/,/,/,/
Cc1ccc(-c2nc(SC(C)C(=O)NC3CC3)n[nH]2)cc1 (stereo not drawn),4,/,/,/,/,/,/
Cc1ccc(OCCN2C(=O)C(=O)c3cccc(C)c32)cc1,2,42*,-1,-8,2,-29,-15
CN1C(=O)C(O)(C2COC(C)(C)CC2=O)c2cc(Br)ccc21 (stereo not drawn),3,81*,-7,-19,7,69*,-5
COc1ccc(S(=O)(=O)N2CCOC2CNC(=O)C(=O)NCCc2ccccc2)cc1OC (stereo not drawn),3,2,1,0,-14,/,/
CC1(C(=O)NCc2cccc(Cl)c2)Cc2c(-c3cccc(C(N)=O)c3)ccnc2O1 (stereo not drawn),-10,/,/,/,/,/,/
N#C/C(=C\c1ccncc1)c1nc2ccccc2c(=O)[nH]1,2,33*,-2,-6,7,-14,17
CC1(C)CC(=O)C2=C(C1)OC(N)=C(C#N)C21CCN(Cc2ccccc2)CC1,-3,-2,5,0,-18,/,/
COc1cc(C(=O)N2CCCCC2c2cc(C(=O)NC(C)C)no2)cc(OC)c1C (stereo not drawn),-4,/,/,/,/,/,/
O=C(NCc1ccccc1)c1nc(S(=O)(=O)Cc2ccccc2)ncc1Cl,-10,35*,-8,-6,25,8,4
Cc1c(C(=O)N2CCN(c3ccc(F)cc3)CC2)sc2ncnc(N3CCN(c4ccccn4)CC3)c12,-9,-26,7,5,-22,/,/
O=C(/C=C/c1ccc([N+](=O)[O-])cc1)N1CCN(Cc2ccccc2)CC1,3,1,9,0,-21,/,/
